CHX counter: counter-screen for Shiga toxin inhibitors: cycloheximide protein synthesis inhibition | cell reporter, cycloheximide protein synthesis inhibition counterscreen | max response, % | hit rate 12% among 300,000; in the data active = max response mostly above about 13%, no sharp cut-off; inactive = mostly below about 14%; note: read at 38.3 µM for the half of the compounds with a filed dose
Shiga inhibitor: blocks Shiga toxin action in Vero cells. Vero cells, Shiga toxin protein synthesis inhibition reporter. inhibition, % at 38.7 µM. hit rate 9.2% among 290,000. AID 2315; in the data active = inhibition mostly above about 28%, no sharp cut-off; inactive = mostly below about 43%
SARS PLP yeast: SARS-CoV PLP inhibition in yeast; S. cerevisiae expressing SARS-CoV PLpro, growth rescue; Potency, µM (top dose mostly 32.9 µM), most hits filed as activators; hit rate 0.19% among 330,000; AID 485353; note: nearly all actives have a fitted effect of over 55% in size
NS1 inh: influenza NS1 inhibition. Potency, µM (series often up to 46.1 µM). hit rate 0.4% among 270,000; note: actives are rising curves; nearly all actives have a fitted effect of over 50% in size
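Growth recovery, yeast-based: influenza A NS1 expressed in S. cerevisiae causes slow growth, and suppressors are detected by OD600. The parent strain without NS1 is used as positive control.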
Large screens that a line does not name were inactive. This is a sample that favours compounds with a hit; in the whole collection about 12% have one here. Unless noted, calls come from the whole dose curve.

O=C(COC(=O)c1ccco1)c1ccc2ccccc2c1	CHX counter 56
O=C(Cn1cnc2ccccc2c1=O)c1ccc(Br)cc1	CHX counter 28, Shiga inhibitor 45
COc1cccc(-c2nc3ccccc3s2)c1O	CHX counter 27
COc1cc2cc(C(=O)NCCc3ccccc3)[nH]c2cc1OC	none
O=C(NCCc1ccccc1)c1ccc(Cl)c([N+](=O)[O-])c1	CHX counter 64.4, Shiga inhibitor 135.9
C/C(=N\NC(=O)c1ccccc1N)c1ccc(NC(=O)Cc2ccccc2)cc1	CHX counter 36, Shiga inhibitor 65
Cc1c(N=C2N=C(NC(=O)c3ccc(F)cc3)c3ccccc32)c(=O)n(-c2ccccc2)n1C	none
O=C(c1ccc(Oc2cc(Cl)cc(Cl)c2)o1)N1CCCCC1	none
COc1cc(/C=N/Nc2nc3ccccc3[nH]2)cc(OC)c1O	CHX counter 18
CCOc1ccc2nc(NC(=S)NCc3ccccc3)sc2c1	none
Cc1ccc(-c2cc(-c3ccccc3)nc(Cl)n2)cc1	CHX counter 46, Shiga inhibitor 128
Nn1c(-c2cccs2)nc2sc3c(c2c1=O)CCCC3	CHX counter 34.8, Shiga inhibitor 108.4
Cc1csc2ncc(C(=O)Nc3ccccc3F)c(=O)n12	CHX counter 24
O=C(Nc1cccnc1)c1ccc(CSc2ccccc2)cc1	CHX counter 41.1, Shiga inhibitor 73.0 (no result: NS1 inh)
COc1cc(C2C(C#N)=C(N)Oc3cc(C)n(Cc4ccccn4)c(=O)c32)cc2c1OCO2 (centres undefined)	none
COc1cccc(/C=N/NC(=O)c2cccc(N3CCCC3=O)c2)c1	CHX counter 33, Shiga inhibitor 107
CC(=O)Nc1ccc(NC(=O)c2cc(-n3cnnc3)ccc2Cl)cc1	none
O=C(c1ccccc1)c1ccc(C(=O)N2CCOCC2)cc1	none
Cc1ccc2c(c1)COc1c3ccc(C(=O)N[C@@H](CO)C(C)C)cc3nn1-2	CHX counter 55, Shiga inhibitor 74
CCC1CO/C(=C(\C(Cl)=C(Cl)Cl)[N+](=O)[O-])N1 (centres undefined)	none (no result: NS1 inh)
CCOCC(=O)Nc1ccccc1C(=O)O	none
O/N=C/c1cn(-c2ccccc2)nn1	CHX counter 27.1 (no result: NS1 inh)
COc1ccc(-n2c(C)cc(C(=O)CSc3ccc(NC(C)=O)cc3)c2C)cc1	CHX counter 29.4, Shiga inhibitor 69.5
O=C1COc2ccc(C(=O)COC(=O)c3cc(S(=O)(=O)NCc4ccccc4)ccc3O)cc2N1	none
Cc1oc(-c2ccc(Cl)cc2)cc1C(=O)O	CHX counter 43
C(=C\c1ccco1)/c1nc2ccccc2[nH]1	CHX counter 50, Shiga inhibitor 70
O=C(CSc1nnc(-c2ccco2)o1)NC1CCCCCC1	none
COc1ccc(C(CNC(=O)c2cccc(S(=O)(=O)N3CCCCC3)c2)N2CCCC2)cc1 (centres undefined)	none (no result: CHX counter, Shiga inhibitor, NS1 inh)
O=C(CSC1=NCCS1)Nc1ccc(F)cc1	none
COc1ccc(C(=O)Cn2nnc(-c3ccccc3NC(=O)C3CC3)n2)cc1	CHX counter 18
CCN(CC)CC[n+]1ccc2c(C)c3[nH]c4ccccc4c3c(C)c2c1	none (no result: CHX counter, Shiga inhibitor, SARS PLP yeast)
COCCn1c(SCC(=O)Nc2cc(C)nn2-c2ccccc2)nnc1-c1ccncc1	SARS PLP yeast inconclusive
O/N=C/c1ccc(OCc2ccccc2)c(Cl)c1	CHX counter 37, Shiga inhibitor 76
Nc1c(C(=O)c2ccccc2)sc2nsc(SCCN3CCCC3)c12	CHX counter 40.3, Shiga inhibitor 104.0
COC(CNC(=O)c1ccc2c(c1)ncn2-c1ccc(F)c(F)c1)OC	none (no result: NS1 inh)
Cc1ccc(SCC(=O)Nc2c(Br)cnn2C)cc1	none
C(=C\c1nc2ccccc2[nH]1)/c1ccccc1	CHX counter 21, Shiga inhibitor 68
CCOc1ccc(-c2c[n+](=O)c3c(n2[O-])CCCC3)c(OCC)c1	none
Cc1c(N2C(=O)CSC23C(=O)Nc2ccccc23)c(=O)n(-c2ccccc2)n1C (centres undefined)	none
NC(=O)C1CCCN(Cc2ccc3ccccc3c2)C1 (centres undefined)	none
Cc1cc(Nc2cccc(F)c2)nc(-c2ccccc2O)n1	none
COC(=O)NC1CSCC1OC(=O)CN1C(=O)c2ccccc2C1=O (centres undefined)	none
COc1ccc(N=C(N)N=C(N)N)c(OC)c1	none
Cc1ccc(S(=O)(=O)Oc2ccc(C)cc2/C=N/N=C2\NC(=O)C(C)S2)cc1 (centres undefined)	CHX counter 30.2, Shiga inhibitor 72.6
CCN(CC)C(=O)c1ccc(C(=O)c2ccccc2)cc1	CHX counter 31.7
COc1ccc2nc(NC(=O)c3ccccc3-c3ccccc3C(=O)O)sc2c1	none
CN1CCN(c2ccc(NC(=O)c3cccs3)cc2)CC1	CHX counter 32
Cc1cc(C(=O)N2CCc3ccccc32)c2cc(F)ccc2n1	CHX counter 35, Shiga inhibitor 72
CCn1c(C)nc2c(C)[n+](CC(=O)c3ccc(Br)cc3)ccc21	CHX counter 25, Shiga inhibitor 61
COc1ccc(C(=O)NCCOc2ccccc2Cl)c(OC)c1OC	CHX counter 54, Shiga inhibitor 99
CCN(C(=O)COC(=O)CCC(=O)c1cccs1)c1c(N)n(Cc2ccccc2)c(=O)[nH]c1=O	none (no result: CHX counter, Shiga inhibitor, NS1 inh)
CC(=O)Nc1ccc(OCC(O)Cn2cnc3ccccc32)cc1 (centres undefined)	none
CC12C(=O)N(c3nccs3)C(=O)C1C1C=CC2C1 (centres undefined)	none
CCOC(=O)C1CCCN(C(=O)c2cc(-c3ccc(C)cc3)on2)C1 (centres undefined)	CHX counter 58, Shiga inhibitor 113
Cc1nnc(SCC(=O)N/N=C/c2cn(-c3ccccc3)nc2-c2ccccc2)n1-c1ccccc1	NS1 inh inconclusive
COc1ccc(NC(=O)COC(=O)CN2C(=O)c3ccccc3C2=O)cc1	none (no result: CHX counter, Shiga inhibitor, NS1 inh)
Nc1ccc(-c2nc3ccc(N)cc3o2)cc1	CHX counter 39.5
O=C(NCc1ccccc1Cl)c1ccc2c(c1)OCO2	CHX counter 17.9, Shiga inhibitor 32.2
CCC(=O)Nc1ccc(C(=O)Nc2ccc(Br)cc2F)cc1	none
COc1cc(CNc2ccccc2SC)ccc1O	Shiga inhibitor 69.7
S=C(Nc1ccc(Cl)cc1)N(CCCN1CCOCC1)Cc1cccs1	none
CCCCNC(=O)N(O)C1N(/N=C/c2ccco2)C(=S)SC1(C)C (centres undefined)	none (no result: CHX counter, Shiga inhibitor, NS1 inh)
O=C(NN=C1CCCCCCC1)c1ccc(F)cc1	CHX counter 24, Shiga inhibitor 76
O=C(Nc1ccc(-c2csc(Nc3ccccc3)n2)cc1)c1cccc(C(F)(F)F)c1	none
COc1ccccc1C(=O)CN1C(=O)NC2(CCCCCC2)C1=O	none (no result: CHX counter, Shiga inhibitor, NS1 inh)
CN(C)CCNC(=O)c1cc2c(s1)-c1ccc(Cl)cc1SC2	none
COc1ccccc1CNC(=O)COC(=O)C1CCN(S(=O)(=O)c2ccc(C)c(C)c2)CC1	none (no result: CHX counter, Shiga inhibitor, NS1 inh)
CN(C)C(=O)c1cc(-c2ccccc2)no1	CHX counter 22, Shiga inhibitor 53
Cc1cccc(/C=N/n2c(C)nc3ccccc3c2=O)c1	CHX counter 22.1, Shiga inhibitor 100.5
CCOc1ccc2nc(NC(=O)C3CCCO3)sc2c1 (centres undefined)	none
COc1ccccc1CNC(=O)Cc1ccc(OC)c(OC)c1	none

Source: PubChem
